Results filed as inconclusive are left out. Calls of active or inactive are those of the source. How the source made its calls, unless noted: active means hit-call score of the fitted dose curve at least 0.9, where 1 is the maximum; inconclusive means response in the unintended direction; inactive means score below 0.9.

Data on 40 molecules can be found in PubChem BioAssay (EPA / NIEHS).

Test [1] concerns the target Retinoic acid receptor RXR-alpha (Homo sapiens) (UniProt P19793). Briefly: ATG_RXRa_TRANS: Attagene TRANS-FACTORIAL HepG2 Assay for human Retinoid X Receptor alpha (RXRa) (AID 2283012). Summed up:
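Cells (HepG2) carried transiently transfected GAL4-responsive reporter units. Following a 24 h chemical incubation, reporter mRNA induction was read via RT-PCR fragment analysis; DMSO served as negative control and baseline.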

Test [2] addresses human Retinoid X Receptor beta (RXRb), RXRB (gene 6257) (UniProt P28702). Briefly: ATG_RXRb_TRANS: Attagene TRANS-FACTORIAL HepG2 Assay for human Retinoid X Receptor beta (RXRb) (AID 2283013). Summed up:
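Multiplexed TRANS reporter assay in HepG2; 24 h dosing; reporter mRNA by RT-PCR/CE fluorescence; gain-of-signal relative to DMSO.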

Test [3] concerns the target human Thyroid Receptor alpha (THRa1), THRA (gene 7067) (UniProt P10827). Briefly: ATG_THRa1_TRANS: Attagene TRANS-FACTORIAL HepG2 Assay for human Thyroid Receptor alpha (THRa1) (AID 2283014). Summed up:
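HepG2 cells transiently transfected with chimeric NR-Gal4 and GAL4-UAS reporter units, dosed 24 h. Reporter mRNA quantified by RT-PCR, fluorescent labeling, HpaI digestion and capillary electrophoresis; gain-of-signal fit versus DMSO.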

Read-out in test [4]: E-selectin (Homo sapiens) (UniProt P16581)
Briefly: BSK_3C_Eselectin: BioMAP Diversity Plus: 3C Assay for Eselectin Biomarker Activity (AID 2283015; active means hit-call score of the fitted dose curve at least 0.9, where 1 is the maximum; inactive means score below 0.9;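 further: cell surface E-selectin protein quantified by ELISA 24 h after dosing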). To be noted: primary human endothelial cells (HUVEC); actives raise or lower the signal. Summed up:
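Primary human umbilical vein endothelial cells (3C system), read 24 h after compound addition; E-selectin measured by ELISA. Bidirectional curve fitting against DMSO baseline; cytotoxicity by parallel SRB total-protein staining.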

Read-out in test [5]: Interleukin-1 alpha (IL1a), IL1A (gene 3552)
Briefly: BSK_BE3C_IL1a: BioMAP Diversity Plus: BE3C Assay for Interleukin-1 alpha (IL1a) Biomarker Activity (AID 2283016; active means hit-call score of the fitted dose curve at least 0.9, where 1 is the maximum; inactive means score below 0.9). As to conditions: primary human bronchial epithelial cells; actives raise or lower the signal. Summed up:
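Cultures of primary human bronchial epithelial cells receive test chemical. After 24 h, IL-1a is quantified by ELISA, while parallel wells are fixed in TCA and SRB-stained for total protein. Changes in either direction are fitted relative to DMSO.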

Read-out in test [6]: Monocyte Chemoattractant Protein-1 (MCP1), CCL2 (gene 6347)
Kind of test: BSK_3C_MCP1: BioMAP Diversity Plus: 3C Assay for Monocyte Chemoattractant Protein-1 (MCP1) Biomarker Activity (AID 2283017; active means hit-call score of the fitted dose curve at least 0.9, where 1 is the maximum; inactive means score below 0.9). As to conditions: primary human endothelial cells (HUVEC); actives raise or lower the signal. Summed up: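 Human umbilical vein endothelial cells (3C system) exposed to chemicals for 24 h; MCP-1 quantified by ELISA against the DMSO baseline with bidirectional fitting, and parallel SRB staining used to assess cytotoxicity.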

Read-out in test [7]: Monocyte Chemoattractant Protein-1 (MCP1), CCL2 (gene 6347)
Briefly: BSK_4H_MCP1: BioMAP Diversity Plus: 4H Assay for Monocyte Chemoattractant Protein-1 (MCP1) Biomarker Activity (AID 2283018; active means hit-call score of the fitted dose curve at least 0.9, where 1 is the maximum; inactive means score below 0.9). As to conditions: primary human endothelial cells (HUVEC); actives raise or lower the signal. Summed up: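 Readout: MCP-1 ELISA on compound-treated HUVEC, sampled 24 h post-dosing. Baseline and negative control DMSO; bidirectional fit. Overt toxicity checked alongside by sulforhodamine B protein staining at time of biomarker measurement.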

Read-out in test [8]: Human Leukocyte Antigen - DR isotype (HLADR), HLA-DRA (gene 3122)
Kind of test: BSK_3C_HLADR: BioMAP Diversity Plus: 3C Assay for Human Leukocyte Antigen - DR isotype (HLADR) Biomarker Activity (AID 2283019; active means hit-call score of the fitted dose curve at least 0.9, where 1 is the maximum; inactive means score below 0.9;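 further: ELISA of cell-surface HLA-DR on HUVEC 24 h after dosing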). To be noted: primary human endothelial cells (HUVEC); actives raise or lower the signal. The gist of the method:
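HUVEC monoculture, HLA-DR measured by ELISA 24 h after chemical dosing. Fitted bidirectionally against DMSO baseline; parallel SRB staining assessed cytotoxicity, with 3C proliferation read by SRB at 48 h.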

Read-out in test [9]: Interleukin-8 (IL8), CXCL8 (gene 3576)
Kind of test: BSK_3C_IL8: BioMAP Diversity Plus: 3C Assay for Interleukin-8 (IL8) Biomarker Activity (AID 2283020; active means hit-call score of the fitted dose curve at least 0.9, where 1 is the maximum; inactive means score below 0.9). As to conditions: primary human endothelial cells (HUVEC); actives raise or lower the signal. Summed up:
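Human vascular endothelial cells (umbilical vein) in the 3C system; IL-8 level detected by ELISA at 24 h post-dose, with DMSO as baseline.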

Test [10] deals with human Vitamin D Receptor (VDR), VDR (gene 7421) (UniProt P11473). Briefly: ATG_VDR_TRANS: Attagene TRANS-FACTORIAL HepG2 Assay for human Vitamin D Receptor (VDR) (AID 2283022). The gist of the method: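 HepG2 cells were transiently transfected with GAL4-UAS reporter units and a chimeric VDR-Gal4 construct, then dosed for 24 hours. Reporter mRNA was quantified by RT-PCR, fluorescent labeling, HpaI digestion and capillary electrophoresis; gain of signal analysed vs DMSO.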
Chain of human Vitamin D Receptor (VDR), VDR (gene 7421) (P11473 whole entry, looked up, the tested form may be a part): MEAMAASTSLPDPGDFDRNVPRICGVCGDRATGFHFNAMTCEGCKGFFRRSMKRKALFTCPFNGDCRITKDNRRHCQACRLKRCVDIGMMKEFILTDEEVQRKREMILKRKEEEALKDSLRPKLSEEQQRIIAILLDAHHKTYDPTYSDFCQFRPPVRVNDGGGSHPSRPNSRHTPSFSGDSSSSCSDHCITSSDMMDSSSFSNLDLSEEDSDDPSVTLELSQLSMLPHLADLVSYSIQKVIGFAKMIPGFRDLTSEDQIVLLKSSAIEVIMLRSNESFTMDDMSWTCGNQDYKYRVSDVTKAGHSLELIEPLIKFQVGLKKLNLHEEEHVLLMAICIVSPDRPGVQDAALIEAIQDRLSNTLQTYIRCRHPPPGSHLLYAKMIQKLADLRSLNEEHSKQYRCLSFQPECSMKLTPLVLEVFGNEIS

The nature of test [11]: BSK_3C_SRB: Viability Assessment in the BioMAP Diversity Plus: 3C Assay (AID 2283023; active means hit-call score of the fitted dose curve at least 0.9, where 1 is the maximum; inactive means score below 0.9;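 further: fitted both ways against DMSO so a hit may be signal rise or drop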). To be noted: primary human endothelial cells (HUVEC). Summed up:
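Human umbilical vein endothelial cells in the 3C system, treated 24 h. Total protein measured by 0.1% sulforhodamine B staining after 10% TCA fixation, read at 560 nm; bidirectional fit versus DMSO.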

Read-out in test [12]: Matrix Metallopeptidase 1 (MMP1), MMP1 (gene 4312)
Kind of test: BSK_BE3C_MMP1: BioMAP Diversity Plus: BE3C Assay for Matrix Metallopeptidase 1 (MMP1) Biomarker Activity (AID 2283024; active means hit-call score of the fitted dose curve at least 0.9, where 1 is the maximum; inactive means score below 0.9). To be noted: primary human bronchial epithelial cells; actives raise or lower the signal. Summed up: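 Dose cells, wait 24 h, run MMP1 ELISA; cells are human bronchial epithelial primaries. Both increases and decreases relative to DMSO counted.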

Read-out in test [13]: Pselectin, SELP (gene 6403)
Briefly: BSK_4H_Pselectin: BioMAP Diversity Plus: 4H Assay for Pselectin Biomarker Activity (AID 2283026; active means hit-call score of the fitted dose curve at least 0.9, where 1 is the maximum; inactive means score below 0.9). To be noted: primary human endothelial cells (HUVEC); actives raise or lower the signal. The gist of the method: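 Human vascular endothelium from umbilical vein; P-selectin measured by ELISA at 24 h post-dose, with cytotoxicity checked by sulforhodamine B total-protein staining in parallel cultures (0.1% SRB after 10% TCA fixation, read at 560 nm).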

Test [14] can be described thus: BSK_4H_SRB: Viability Assessment in the BioMAP Diversity Plus: 4H Assay (AID 2283027; active means hit-call score of the fitted dose curve at least 0.9, where 1 is the maximum; inactive means score below 0.9;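 further: cells exposed to compound for 24 h before staining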). To be noted: primary human endothelial cells (HUVEC). The gist of the method: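 Absorbance at 560 nm of SRB-stained total protein served as the viability read-out in confluent primary human umbilical vein endothelium 24 h after chemical treatment. Curves were fitted bidirectionally against DMSO as negative control.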

A short description of test [15]: BSK_BE3C_SRB: Viability Assessment in the BioMAP Diversity Plus: BE3C Assay (AID 2283028; active means hit-call score of the fitted dose curve at least 0.9, where 1 is the maximum; inactive means score below 0.9). As to conditions: primary human bronchial epithelial cells. The gist of the method: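 Human bronchial epithelial primary cells in confluent culture, 24 h after chemical dosing; total protein by 0.1% SRB staining after 10% TCA fixation, read at 560 nm. Bidirectional fitting versus DMSO baseline.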

Read-out in test [16]: Thrombomodulin, THBD (gene 7056)
Briefly: BSK_3C_Thrombomodulin: BioMAP Diversity Plus: 3C Assay for Thrombomodulin Biomarker Activity (AID 2283029; active means hit-call score of the fitted dose curve at least 0.9, where 1 is the maximum; inactive means score below 0.9). To be noted: primary human endothelial cells (HUVEC); actives raise or lower the signal. The gist of the method:
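Thrombomodulin ELISA, human primary HUVEC, 24 h post-dose; data fitted in both directions relative to DMSO.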

Read-out in test [17]: Urokinase-type plasminogen activator receptor (uPAR), PLAUR (gene 5329)
Kind of test: BSK_4H_uPAR: BioMAP Diversity Plus: 4H Assay for Urokinase-type plasminogen activator receptor (uPAR) Biomarker Activity (AID 2283030; active means hit-call score of the fitted dose curve at least 0.9, where 1 is the maximum; inactive means score below 0.9). To be noted: primary human endothelial cells (HUVEC); actives raise or lower the signal. The gist of the method:
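Human umbilical vein endothelial cells in the 4H system, 24 h after chemical dosing. Cell-surface uPAR measured by ELISA, fitted in both directions versus DMSO; cytotoxicity checked by SRB total protein in parallel cultures.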

Read-out in test [18]: Vascular endothelial growth factor receptor 2 (Homo sapiens) (UniProt P35968)
Briefly: BSK_4H_VEGFRII: BioMAP Diversity Plus: 4H Assay for Vascular endothelial growth factor receptor 2 (VEGFR2) Biomarker Activity (AID 2283031; active means hit-call score of the fitted dose curve at least 0.9, where 1 is the maximum; inactive means score below 0.9). To be noted: primary human endothelial cells (HUVEC); actives raise or lower the signal. Summed up:
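Primary human umbilical vein endothelial cells (4H system), 24 h exposure; cell-surface VEGFR2 measured by ELISA. Bidirectional fitting versus DMSO; cytotoxicity checked in parallel by SRB total-protein staining.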

Chain of human Retinoid X Receptor beta (RXRb), RXRB (gene 6257) (P28702 whole entry, looked up): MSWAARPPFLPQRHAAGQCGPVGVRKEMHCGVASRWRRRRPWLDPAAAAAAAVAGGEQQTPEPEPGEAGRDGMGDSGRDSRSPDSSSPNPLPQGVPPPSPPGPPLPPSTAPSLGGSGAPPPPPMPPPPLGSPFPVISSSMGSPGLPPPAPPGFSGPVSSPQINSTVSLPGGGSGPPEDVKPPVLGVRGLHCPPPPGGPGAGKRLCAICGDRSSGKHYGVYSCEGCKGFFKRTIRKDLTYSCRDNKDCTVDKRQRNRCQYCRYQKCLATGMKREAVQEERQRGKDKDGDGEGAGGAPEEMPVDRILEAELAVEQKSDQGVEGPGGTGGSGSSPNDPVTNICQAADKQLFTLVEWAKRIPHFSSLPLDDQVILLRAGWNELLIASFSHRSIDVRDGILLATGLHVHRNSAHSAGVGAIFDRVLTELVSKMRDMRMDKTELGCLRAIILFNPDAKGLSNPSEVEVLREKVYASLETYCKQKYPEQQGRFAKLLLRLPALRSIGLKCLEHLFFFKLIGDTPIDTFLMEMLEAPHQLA
Chain of Retinoic acid receptor RXR-alpha (Homo sapiens) (P19793 whole entry, looked up, the tested form may be a part): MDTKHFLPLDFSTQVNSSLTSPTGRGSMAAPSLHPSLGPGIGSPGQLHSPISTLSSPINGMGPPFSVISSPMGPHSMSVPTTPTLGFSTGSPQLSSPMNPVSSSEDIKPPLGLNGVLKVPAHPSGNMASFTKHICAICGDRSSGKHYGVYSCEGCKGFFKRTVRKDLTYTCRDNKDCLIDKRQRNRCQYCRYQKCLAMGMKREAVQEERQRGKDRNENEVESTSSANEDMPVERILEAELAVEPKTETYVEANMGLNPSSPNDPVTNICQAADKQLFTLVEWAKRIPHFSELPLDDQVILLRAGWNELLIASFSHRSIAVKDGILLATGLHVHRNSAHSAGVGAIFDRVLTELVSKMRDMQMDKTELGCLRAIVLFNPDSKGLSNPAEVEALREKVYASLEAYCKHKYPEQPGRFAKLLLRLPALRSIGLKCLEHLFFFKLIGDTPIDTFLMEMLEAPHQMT
Chain of human Thyroid Receptor alpha (THRa1), THRA (gene 7067) (P10827 whole entry, looked up, the tested form may be a part): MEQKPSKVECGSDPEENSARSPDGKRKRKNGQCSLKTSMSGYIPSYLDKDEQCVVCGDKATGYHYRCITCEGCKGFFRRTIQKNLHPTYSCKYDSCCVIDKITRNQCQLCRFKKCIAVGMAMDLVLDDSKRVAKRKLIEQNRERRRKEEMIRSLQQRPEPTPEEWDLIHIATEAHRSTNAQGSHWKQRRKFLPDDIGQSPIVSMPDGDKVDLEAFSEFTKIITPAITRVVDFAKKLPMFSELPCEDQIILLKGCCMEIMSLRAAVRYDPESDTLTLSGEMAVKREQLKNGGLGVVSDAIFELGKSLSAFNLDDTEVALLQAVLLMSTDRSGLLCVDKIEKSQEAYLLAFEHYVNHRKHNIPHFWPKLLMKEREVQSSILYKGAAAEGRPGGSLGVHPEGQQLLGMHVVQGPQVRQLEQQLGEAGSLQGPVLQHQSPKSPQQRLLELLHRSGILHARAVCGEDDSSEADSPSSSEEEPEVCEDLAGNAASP
Chain of E-selectin (Homo sapiens) (P16581 whole entry, looked up): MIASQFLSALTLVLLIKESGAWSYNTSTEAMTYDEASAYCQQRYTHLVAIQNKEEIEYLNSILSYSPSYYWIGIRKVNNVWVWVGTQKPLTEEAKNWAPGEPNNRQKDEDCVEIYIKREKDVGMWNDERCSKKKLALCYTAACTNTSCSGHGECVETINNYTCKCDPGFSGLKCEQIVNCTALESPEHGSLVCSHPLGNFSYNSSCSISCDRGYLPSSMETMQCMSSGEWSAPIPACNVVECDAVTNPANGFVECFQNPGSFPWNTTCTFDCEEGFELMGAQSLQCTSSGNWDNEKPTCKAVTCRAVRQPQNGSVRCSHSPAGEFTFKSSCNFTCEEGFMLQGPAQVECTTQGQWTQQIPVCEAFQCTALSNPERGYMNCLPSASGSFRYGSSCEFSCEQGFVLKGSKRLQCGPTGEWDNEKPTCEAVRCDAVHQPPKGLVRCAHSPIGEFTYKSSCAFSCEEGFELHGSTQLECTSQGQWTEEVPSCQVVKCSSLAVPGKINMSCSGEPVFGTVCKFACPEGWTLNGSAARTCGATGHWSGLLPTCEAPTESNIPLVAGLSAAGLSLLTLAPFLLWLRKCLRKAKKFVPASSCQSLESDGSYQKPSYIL

Take `CC(=O)C(=O)O`: the outcome in test [1] and in test [2] was inactive.
`C=C(C)C1CCC(C)CC1O` (configuration not stated): the result in [1] was inactive.
Turning to `C=CC(C)(C)O`, the molecule was called inactive in test [1] and in [2].
As for `COCCCOc1ccnc(CS(=O)c2nc3ccccc3[nH]2)c1C` (configuration not stated), the call in test [1] and in test [2] was inactive. Moreover, the AC50 in [3] is 100 µM (active).
`O=C(O)CCCCCCCC(=O)O`: the molecule was called inactive in [1].
Consider `O=C(O)CN(CCN(CC(=O)O)CC(=O)O)CCN(CC(=O)O)CC(=O)O`, for which the molecule was classed as inactive in test [1].
`CC(CC(C)(C)C)CC(C)(C)CC(C)(C)C` (configuration not stated): the outcome in test [1], in test [2] and in test [3] was inactive.
Turning to `O=C(O)Cc1cccc2ccccc12`, the molecule was called inactive in [1] and in [2].
On to `CN1Cc2c(N)cccc2C(c2ccccc2)C1` (configuration not stated), for which, in test [1], the molecule was called inactive.
As to `C=C(C)C(=O)OCc1ccccc1`, the molecule was classed as inactive in test [1], in test [2] and in [3].
Consider `CCOC(=S)SSC(=S)OCC`, for which the molecule was called inactive in [1] and in [2].
As for `CCCCCCCCCCCCOCCO`, the call in [1] was inactive. For the same molecule, the AC50 in test [2] was 33.4 µM (active).
With `CCC/C=C/C=O`, in test [1], the molecule was classed as inactive.
Regarding `COc1ccc(Nc2ccccc2)c(C)c1`, the call in test [1] and in [3] was inactive. For the same molecule, the AC50 in test [2] was 33.1 µM (active).
For `OCC(CO)(CO)COCC(CO)(CO)CO`, the result in test [1] and in test [2] was inactive.
For the molecule `COc1ccnc(CS(=O)c2nc3cc(OC(F)F)ccc3[nH]2)c1OC` (configuration not stated), the call in test [1] and in test [2] was inactive.
As to `C=C(C)[C@@H]1CC[C@@H](C)C[C@@H]1O`, the call in test [1] was inactive.
For the molecule `O=C1CCCCCCCCCCOCCCCO1`, the call in [1], in test [2] and in [3] was inactive.
On to `CC(C)(N)CO`, for which the molecule was classed as inactive in [1] and in test [2].
With `COc1c(Cl)c(Cl)c(Cl)c(Cl)c1Cl`, the AC50 in test [1] is 29.1 µM (active); in test [2], 6.22 µM (active). The call in test [3] was inactive.
As for `Clc1ccc2c(c1)C(N1CCNCC1)=Nc1ccccc1O2`, the call in test [1] was inactive. The AC50 in test [2] was 55.3 µM (active).
On to `CC(=O)Nc1ccc(CC(=O)O)cc1`, for which the molecule was called inactive in [1].
In the case of `CCCCCCOC(=O)CC`, the call in test [1], in test [2] and in test [3] was inactive.
As for `[Ca+2]`, the call in [1] and in [2] was inactive.
As to `Cc1cccc(Nc2ccccc2C(=O)O)c1C`, the result in [1], in test [2] and in test [3] was inactive.
For the molecule `O=C(O)CCSCCC(=O)O`, the result in test [1] and in [2] was inactive.
Consider `S=C(S)NCCNC(=S)S`, for which the result in test [1] was inactive.
`CCC(O)CO` (configuration not stated): the molecule was classed as inactive in test [1], in test [2] and in test [3].
As for `CC(C)[C@H]1CC[C@@H](C)CC1=O`, the outcome in [1] and in test [2] was inactive.
Regarding `CCCCCC=CCC(=O)OC`, the molecule was called inactive in test [1].
Same read-out and setting: under `Cc1ccc(S)cc1` stands “inactive”.
Still for that read-out and setting: under `CSc1nnc(C(C)(C)C)c(=O)[nH]1` stands “inactive”.
As to `CCOc1ccccc1OCC`, the molecule was classed as inactive in test [1], in [2] and in [3].
In the case of `CCCCN`, the result in [1], in test [2] and in test [3] was inactive.
As for `CCCCCOC(=O)CCC`, the molecule was classed as inactive in [1] and in test [2].
For `CCCOCC(C)O` (configuration not stated), the molecule was called inactive in [1], in test [2] and in test [3].
Take `CC(=O)/C=C/C1=C(C)CCCC1(C)C`: the molecule was classed as inactive in test [1], in [3], in [4], in [5], in test [6] and in test [7]. In addition, the outcome in test [8], in [9], in [10], in test [11], in test [12] and in test [13] was inactive. Moreover, the result in test [14], in test [15], in test [16], in test [17] and in test [18] was inactive. Further, the AC50 in test [2] is 80 µM (active).
In the case of `CN(C)CCCN`, the call in test [1], in [2], in test [3] and in test [10] was inactive.
As for `O=S(=O)(O)c1ccc(O)c2ncccc12`, the call in test [1], in test [2], in test [3] and in test [10] was inactive.
With `Clc1nc(C(Cl)(Cl)Cl)c(Cl)c(Cl)c1Cl`, the molecule was classed as inactive in test [1] and in test [3]. The AC50 in [2] is 21.8 µM (active).
